Rows were chosen to be rich in hits. Some 11% of all compounds tested hit in one or more screens of this group.
KDM4E inh: blocks human JMJD2E demethylase activity. B2RXH2. JMJD2E catalytic domain, FDH-coupled NADH fluorescence (FDH is formaldehyde dehydrogenase). Potency, µM (highest dose often 57.1 µM), hits mostly inhibitors. 230,000 tested, 1.6% active. AID 2147; note: nearly all actives have a fitted effect of over 50% in size
Target sequence (B2RXH2 1-337 limits assumed): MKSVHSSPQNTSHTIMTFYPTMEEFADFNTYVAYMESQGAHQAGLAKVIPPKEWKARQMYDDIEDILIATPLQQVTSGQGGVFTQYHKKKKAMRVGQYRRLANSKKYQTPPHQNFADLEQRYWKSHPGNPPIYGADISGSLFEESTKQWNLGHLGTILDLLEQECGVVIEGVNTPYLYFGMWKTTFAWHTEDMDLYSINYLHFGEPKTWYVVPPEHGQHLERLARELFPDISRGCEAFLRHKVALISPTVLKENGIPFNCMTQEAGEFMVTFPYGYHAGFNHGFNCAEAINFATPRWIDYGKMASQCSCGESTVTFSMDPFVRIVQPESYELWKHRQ
ALDH1A1 inh: inhibitors of human aldehyde dehydrogenase 1A1; 220,000 tested, 7.3% active; Purified ALDH1A1, NADH fluorescence, propionaldehyde substrate; P00352; Potency, µM (doses to about 75.3 µM), usual class: inhibitors
HPGD block: inhibitors of human 15-hydroxyprostaglandin dehydrogenase (HPGD). P15428. Potency, µM, most hits filed as inhibitors. purified HPGD, NADH fluorescence kinetic, PGE2 substrate. 150,000 tested, 4.3% active
Target sequence (P15428 whole entry, looked up): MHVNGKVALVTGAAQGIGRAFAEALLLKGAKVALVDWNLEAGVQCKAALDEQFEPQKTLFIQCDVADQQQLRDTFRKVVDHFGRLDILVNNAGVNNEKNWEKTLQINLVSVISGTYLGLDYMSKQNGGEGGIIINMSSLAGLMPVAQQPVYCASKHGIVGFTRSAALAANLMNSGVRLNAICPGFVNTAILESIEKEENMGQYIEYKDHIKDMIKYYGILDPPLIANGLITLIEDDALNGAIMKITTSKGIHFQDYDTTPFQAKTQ
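NADH formation kinetics: reaction with 30 uM PGE2 and 1 mM NAD+ (final), 20 nM enzyme, Tris-HCl pH 8 with Tween 20, after 15 min compound preincubation at room temperature. Fluorescence change, last versus first of five reads.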
PNC assembly inh: perinucleolar compartment assembly inhibition. activity change (PNC), negative = inhibition, % at 10 µM. PC3M PTB-GFP, PNC prevalence imaging, 16 h; stronger effect = lower value. 140,000 tested, 3.1% active. AID 2417;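 active = readout at or below -70, meaning at least 70% loss of cells showing the perinucleolar compartment, a nuclear body marking cancer cells; inconclusive = readout between -30 and a set limit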
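Read-out is percentage of cells bearing a perinucleolar compartment, from automated 20x imaging of fixed, Hoechst-stained PC3M PTB-GFP cells. Cells were seeded 4 h, then exposed 16 h to compound (23 nl of library stock) in duplicate plates.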
A number is an active result; ! = not active in a repeat; [ ] = dose if it differs, or a comment. Unless noted, calls come from the whole dose curve; as a rule, active = well fitted inhibition curve with a large enough effect (not every such curve was filed as active); inconclusive = small, poorly fitted or top-dose-only effect, or another doubt; inactive = no such curve, though single readings can be large or run the other way.

Results for COc1cc(CC(=O)O)ccc1O ?
KDM4E inh: inactive; ALDH1A1 inh: 25.1µM!; HPGD block: inactive

Results for c1ccc2c[n+](Cc3ccnc4ccccc34)ccc2c1 ?
ALDH1A1 inh: inactive[13.5 µM]; HPGD block: inactive

What do the screens show for `CCCCSCc1nc2nc(Cl)c(Cl)nc2[nH]1`?
ALDH1A1 inh: inactive[13.5 µM]; HPGD block: inactive

What do the screens show for `CCCCn1cnc2c(oc3nc4c(cc32)CCCC4)c1=O`?
KDM4E inh: inconclusive; ALDH1A1 inh: 1.26µM

How did CC(C)(C)c1ccc(-c2nnc3sc(-c4ccccn4)nn23)cc1 do in these assays?
KDM4E inh: inactive; ALDH1A1 inh: inconclusive; HPGD block: 28µM; PNC assembly inh: inactive

What do the screens show for `Cc1ccc(NC(=O)OCc2ccccc2S(C)=O)cc1` (stereo unspecified)?
KDM4E inh: inactive; ALDH1A1 inh: inactive

Results for Oc1c(N=NC(=S)Nc2ccccc2F)c2ccccc2n1Cc1cccc(Cl)c1 ?
KDM4E inh: inactive; ALDH1A1 inh: 0.4µM

Results for CCCNC(=S)N1CC2(C)CN(C(=O)C(=O)OC)CC(C)(C1)C2=O ?
KDM4E inh: inactive; ALDH1A1 inh: inactive

How did Cc1c(C(=O)N2CCN(Cc3ccc4c(c3)OCO4)CC2)cccc1[N+](=O)[O-] do in these assays?
KDM4E inh: inactive; ALDH1A1 inh: inactive; HPGD block: inactive; PNC assembly inh: inactive

Results for O=C(c1csnn1)N1CCC[C@@]2(CCN(c3ccccn3)C2)C1 ?
ALDH1A1 inh: inactive; HPGD block: inactive

What do the screens show for `O=C(CCl)N=c1sccn1Cc1cccc2ccccc12`?
KDM4E inh: inactive; ALDH1A1 inh: 20µM

What do the screens show for `CC(C)C[C@@H]1NC(=O)[C@H](Cc2ccc(O)cc2)NC(=O)[C@H](CCC(N)=O)NC(=O)c2cc([N+](=O)[O-])cc(I)c2NCC[C@@H](C(N)=O)NC1=O`?
KDM4E inh: inactive; ALDH1A1 inh: 4µM; HPGD block: inactive; PNC assembly inh: inconclusive

Results for CCCCN=c1scc(-c2ccc3c(c2)NC(=O)CO3)n1N=C1CCCC1 ?
KDM4E inh: inactive; ALDH1A1 inh: 3.16µM; HPGD block: inconclusive; PNC assembly inh: inactive

How did CCn1c(NC(=O)c2ccc(F)cc2)c2ccccc2nc1=O do in these assays?
KDM4E inh: inactive; ALDH1A1 inh: inactive; HPGD block: inactive; PNC assembly inh: inactive

What do the screens show for `COc1ccc2cc(C(=O)N/N=C/c3sc4ccccc4c3O)ccc2c1`?
KDM4E inh: inconclusive; ALDH1A1 inh: inactive; HPGD block: inactive; PNC assembly inh: inconclusive

Results for CCOc1ccc(-c2c[n+]3c(n2-c2ccccc2)CCCCC3)cc1 ?
KDM4E inh: inactive; ALDH1A1 inh: inactive; HPGD block: inactive; PNC assembly inh: inconclusive

What do the screens show for `Cc1nc2ccc(NC(=O)c3cc([N+](=O)[O-])cc([N+](=O)[O-])c3Cl)cc2s1`?
KDM4E inh: inactive; ALDH1A1 inh: inconclusive; HPGD block: 7.08µM; PNC assembly inh: inactive

How did CCCCC(NS(=O)(=O)c1ccc(OC)cc1)C(=O)O (stereo unspecified) do in these assays?
KDM4E inh: inactive; ALDH1A1 inh: inconclusive; HPGD block: inactive; PNC assembly inh: -100

What do the screens show for `O=C1NN(c2ccccc2)C(=O)/C1=C/c1ccc(Sc2cccc3ccccc23)o1`?
KDM4E inh: inactive; ALDH1A1 inh: inactive; HPGD block: 18µM; PNC assembly inh: inactive

What do the screens show for `O=c1[nH]c(CSc2nc3ccccc3[nH]2)nc2c1cnn2-c1ccccc1`?
KDM4E inh: inactive; ALDH1A1 inh: inactive; HPGD block: inactive; PNC assembly inh: inactive

Results for Cc1ccc(NC(=O)CCl)cc1S(=O)(=O)N1CCCCCC1 ?
KDM4E inh: inactive; ALDH1A1 inh: 1.5µM

What do the screens show for `COC(=O)c1ccc(C(NC(=O)OCc2ccccc2)/C(I)=C/[C@@H](C)C(=O)NCc2ccncc2)cc1` (stereo partly specified)?
KDM4E inh: inactive; ALDH1A1 inh: inactive; HPGD block: inactive

How did Cn1c(=O)n(Cc2ccccc2F)c(=O)c2c1nc1n2CCN1Cc1ccco1 do in these assays?
KDM4E inh: inactive; ALDH1A1 inh: 7.9µM

Results for CC(=O)Nc1ccc(S(=O)(=O)NCC(=O)NC(C)c2ccc(S(N)(=O)=O)cc2)cc1 (stereo unspecified) ?
KDM4E inh: inactive

What do the screens show for `Cc1cc(C)cc(NC(=O)c2ccccc2CC[N+](=O)[O-])c1`?
KDM4E inh: inactive; ALDH1A1 inh: 2.8µM; HPGD block: inactive; PNC assembly inh: inactive

What do the screens show for `COc1ccc(OC)c(/C=N/N=C2\SCC(=O)N2Cc2ccco2)c1`?
KDM4E inh: inconclusive; ALDH1A1 inh: 5µM; HPGD block: inactive; PNC assembly inh: inactive

Results for CCOC(=O)c1nn(-c2cccc(C)c2)c2nc(-c3ccccc3)c(C#N)c(=O)n12 ?
KDM4E inh: inconclusive; ALDH1A1 inh: inconclusive; HPGD block: inconclusive; PNC assembly inh: -117

Results for O=C(NC1CC1)c1nc2c(nnn2Cc2ccccc2Cl)c(=O)[nH]1 ?
KDM4E inh: inactive; ALDH1A1 inh: inactive; HPGD block: 16µM; PNC assembly inh: inconclusive

Results for N#C/C(=C\c1cc2ccccc2nc1N1CCOCC1)C(=O)Nc1ccc(N2CCOCC2)cc1 ?
KDM4E inh: inactive; ALDH1A1 inh: inactive; HPGD block: inactive; PNC assembly inh: inconclusive

How did COc1ccccc1C(=O)O/N=C(\N)c1ccccc1Cl do in these assays?
KDM4E inh: inactive; ALDH1A1 inh: inactive; HPGD block: 28µM; PNC assembly inh: inactive

Results for CC(C)COc1ccc(C(=O)OCCN2CCOCC2)cc1 ?
KDM4E inh: inconclusive; ALDH1A1 inh: inconclusive; HPGD block: inconclusive; PNC assembly inh: inactive

What do the screens show for `O=C(Nc1ccccc1)N1CCCC2(CCN(C(=O)c3cccc(F)c3)CC2)C1`?
ALDH1A1 inh: inactive; HPGD block: inactive

What do the screens show for `C/C=C\C1=C(CO)C(=O)[C@@H]2OC2C1=O` (stereo partly specified)?
ALDH1A1 inh: 0.708µM

Results for CC1CCN(Cc2c(C(=O)O)nnn2-c2nonc2N)CC1 ?
KDM4E inh: inactive; ALDH1A1 inh: inactive

What do the screens show for `COc1ccc(CC(=O)c2c(O)cc(O)cc2O)cc1OC`?
KDM4E inh: inactive; ALDH1A1 inh: inactive; HPGD block: 31.6µM; PNC assembly inh: inactive

What do the screens show for `Cc1[nH]c2ccccc2c1/C=N/NC(=O)C1CC1(c1ccccc1)c1ccccc1` (stereo unspecified)?
KDM4E inh: inactive; ALDH1A1 inh: inactive; HPGD block: inactive; PNC assembly inh: -110

Results for COc1ccccc1N=C1SCC(=O)N1Cc1ccco1 ?
KDM4E inh: inactive

How did CS(=O)(=O)CCCCN=C=S do in these assays?
KDM4E inh: inactive; ALDH1A1 inh: inconclusive; HPGD block: inactive

How did O=C(COc1ccccc1)NC(=S)Nc1cccc([N+](=O)[O-])c1 do in these assays?
KDM4E inh: inactive; ALDH1A1 inh: inconclusive; HPGD block: 28.2µM; PNC assembly inh: inactive

Source: PubChem BioAssay (National Center for Advancing Translational Sciences (NCATS))
